Shown are actives, neighbours in structure and some others; about 4.3% of the full set was active somewhere.
SMARCA2 activ – increases SMARCA2 function in MMTV reporter cells; 1% of 370,000 active; AID 652017; MG213 cells, MMTV-luciferase reporter, dexamethasone, overnight; activation, % at 9.1 µM; in the data active = activation above about 7.8%
Wnt bcat act – activates Wnt/beta-catenin signaling in a reporter cell assay. activator, plate reader. activation, % at 9.35 µM. 1.2% of 300,000 active; in the data active = activation above about 30%, passing the limit was not always enough; inconclusive = no clear call, values can overlap the other calls
HSF1 inh – HSF1 inhibition | NIH3T3-HGL HSE-luciferase, MG132-induced, luminescence 8 h; hits give low values | activity change, negative = inhibition, % at 7.5 µM (by protocol) | 0.77% of 300,000 active;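 active = more than half of replicate wells show activity change below -50%, luminescence cut by over half; inconclusive = some wells, but at most half, below -50%; inactive = no replicate well below -50%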;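 note: luciferase reports HSF-1 transcriptional activity via heat shock element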
esBAF inh – blocks esBAF chromatin remodeling in mouse ES cells; Bmi1-luciferase knock-in reporter, 24 h; 100% = twice the neutral-well signal; reporter increase, % at 12.5 µM; 2% of 350,000 active; in the data active = activation above about 40%; inconclusive = no clear call, values can overlap the other calls;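 note: a rise in the Bmi1 reporter signal indicates esBAF inhibition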
MITF TRPM1 HTS – increases MITF-driven TRPM1 promoter luciferase signal; AID 588334; SK-MEL-5 TRPM1-promoter luciferase, 24 h; % of positive control, neutral wells = 0; activation, % at 12.5 µM; 0.75% of 300,000 active;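 active = mean activation of at least 80% with every replicate also reaching 80%; inconclusive = mean reaches 80% but some replicate falls short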
HSF-1 act – increases HSF-1 driven luciferase reporter signal; NIH3T3-HGL HSF-1 luciferase reporter, MG132, 8 h; 100% = twice DMSO control signal; activation, % at 9 µM; 1.7% of 300,000 active; AID 504408;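 active = mean replicate activation of at least 50% with a set share of replicates each reaching 50%; inconclusive = only one of those two conditions met; inactive = mean below 50% and too few replicates reaching it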
SMARCA2 conf – confirmation of SMARCA2 (BRM) function activators | shares compounds with SMARCA2 activ | MG213 cells, MMTV-luciferase with dexamethasone, luminescence, overnight; MG213 cells expressing E1A, Rb sequestered; DMSO wells 0%, reference activator 100% | activation, % at 9.1 µM | 30% of 3,500 active | AID 652260;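 active = activation above its plate's cutoff, the mean activation of tested wells plus 3 SD, cut at about 7.9% in these data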
GAL4-VP16 Luc – counter-screen for SMARCA2 activators: GAL4-VP16 luciferase reporter activation; shares compounds with SMARCA2 activ; HEK293 GAL4-VP16 pG5luc reporter, luciferase luminescence; scaled: DMSO wells 0%, SAHA wells 100%; activation, % at 9.1 µM; 41% of 3,500 active; AID 686939;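 active = activation above the solvent-only control well mean plus 3 SD, averaged across control plates, cut at about 5.2% in these data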
Numbers stand for hits; 0 = inactive; ? = inconclusive; - = no result given.

SMILES | SMARCA2 activ | Wnt bcat act | HSF1 inh | esBAF inh | MITF TRPM1 HTS | HSF-1 act | SMARCA2 conf | GAL4-VP16 Luc
Nc1cc(C2CCCC2)nn1-c1ccccc1 | 9.0 | - | 0 | 0 | 0 | 0 | 18 | 0
CNC(C)C#Cc1ccc2c(=O)c3ccccc3oc2c1 (stereo unspecified) | 9.2 | 37.9 | 0 | 50.8 | 0 | 0 | 12.6 | 0
CN(C)c1nn2c(-c3ccccc3)nnc2o1 | 8.8 | 0 | - | 0 | - | - | 0 | 0
COc1ccccc1N1C(=O)C(Cl)=C(Nc2ccccc2O)C1=O | 0 | 0 | 0 | - | 0 | 0 | - | -
CC(C)CC1NC(=O)N(CC(=O)Nc2cccc(Br)c2)C1=O (stereo unspecified) | 9.6 | 0 | - | 0 | 0 | - | 0 | 0
COc1ccc(-n2c(SCC3CNC(=O)O3)nnc2-c2ccc(Cl)cc2)cc1 (stereo unspecified) | 11.7 | 0 | 0 | - | 0 | 0 | 0 | 0
CCOc1ccc(N2C(=O)CC(SCCN)C2=O)cc1 (stereo unspecified) | 14 | 34 | 0 | 0 | - | 0 | 7.8 | 9.6
Cc1c(/C=C/C(=O)c2ccc(O)cc2)cnn1C | 8.0 | ? | 0 | - | 0 | 0 | 14 | 6.9
COc1cc(C)nc(NC(=O)NC(=O)c2ccc(C(F)(F)F)cc2)n1 | 8.1 | 0 | 0 | 0 | 0 | 0 | 0 | 0
CC(=O)N/C(N)=N/c1nc(=O)c2ccccc2s1 | 8.2 | 0 | 0 | - | - | 0 | 13 | 8.9
COc1cccc(NC(=O)N(C)C[C@@H]2Oc3cc(-c4ccccc4F)ccc3S(=O)(=O)N([C@H](C)CO)C[C@@H]2C)c1 | - | - | - | 0 | - | - | - | -
CCOC(=O)C1CCCCN1Cc1ccc(F)cc1 (stereo unspecified) | 0 | 0 | 0 | 0 | 0 | 0 | - | -
O=C(O)c1ccc(/C=C2\COc3ccccc3C2=O)cc1 | 0 | 0 | 0 | 0 | 0 | 0 | - | -
CCCCCCOC(=O)c1ccc(N)cc1 | 8.0 | 0 | 0 | - | 0 | 0 | 0 | 5.8
O=C(C[C@H]1C=C[C@@H](NS(=O)(=O)c2ccccc2)[C@H](CO)O1)NCc1ccc(Cl)c(Cl)c1 | - | - | - | 0 | - | - | - | -
COC(=O)N(C)C[C@H]1OCc2cnnn2CCCC(=O)N([C@H](C)CO)C[C@@H]1C | 0 | 0 | - | 0 | - | - | - | -
Cc1cc2ccccc2nc1-c1ccccc1F | 0 | 0 | - | - | 0 | - | - | -
CC(=O)[C@@]1(O)CC[C@H]2[C@@H]3C[C@H](C)C4=CC(=O)C=C[C@]4(C)[C@@]3(F)[C@@H](O)C[C@@]21C | 0 | 0 | 0 | 0 | 0 | 0 | - | -
COCC(=O)N1C[C@@H](C)[C@H](OC)CN(C)C(=O)c2ccc(NC(=O)c3cc(C)on3)cc2OC[C@H]1C | - | - | - | 0 | - | - | - | -
Nc1c(-c2ccccc2)c(CN2CCOCC2)nn1-c1ccccc1 | 12 | 0 | 0 | - | 0 | 0 | 0 | 0
CCOC(=O)Cc1c(C)nc2c(-c3ccccc3)c(C)nn2c1C | 12 | 0 | 0 | 0 | 0 | 0 | 0 | 0
Cc1cccc(Nc2nc(NCc3ccco3)nc(N)c2[N+](=O)[O-])c1 | 0 | 0 | 0 | 0 | 0 | 0 | - | -
O=C(Nc1ccon1)c1csc2c1CCCC2 | 0 | 0 | 0 | 0 | 0 | 0 | - | -
CCOC(=O)c1cc2sccc2n1CC(=O)C(C)(C)C | 10.0 | 0 | 0 | - | 0 | 0 | 0 | 0
CCOC(=O)C1CCCCN1Cc1cccc(F)c1 (stereo unspecified) | 8.8 | 0 | 0 | 0 | 0 | 0 | 0 | 0
SMILES | SMARCA2 activ | Wnt bcat act | HSF1 inh | esBAF inh | MITF TRPM1 HTS | HSF-1 act | SMARCA2 conf | GAL4-VP16 Luc
Cc1noc2ncnc(Sc3ccccc3Cl)c12 | 0 | - | 0 | - | 0 | 0 | - | -
C[C@@H]1CCCCO[C@H](CN(C)Cc2ccc(C(F)(F)F)cc2)[C@@H](C)CN([C@@H](C)CO)C(=O)c2cc(NS(=O)(=O)c3ccc(F)cc3)ccc2O1 | - | - | - | 0 | - | - | - | -
Cc1nc(SC(C(N)=O)c2ccccc2)c(C#N)c(C)c1C (stereo unspecified) | 8.3 | 0 | 0 | - | - | 0 | 0 | 0
CC(=O)c1ccc(NC(=O)c2cccs2)cc1 | 12.3 | 0 | 0 | 0 | 0 | 0 | 10.0 | 10.3
COc1cc(NC(=O)CSc2cc(C)c3cc(C)cc(C)c3n2)c(C(=O)O)cc1OC | 8.4 | 0 | 0 | 0 | 0 | 0 | 0 | 0
C[C@@H]1CN([C@@H](C)CO)C(=O)c2cc(NS(=O)(=O)c3cn(C)cn3)ccc2O[C@@H]1CN(C)C(=O)Nc1ccc(C(F)(F)F)cc1 | - | - | - | 0 | - | - | - | -
O=C(Nc1nc2ccccc2n1CCN1CCOCC1)c1ccc(Cl)cc1 | 8.0 | 0 | 0 | 0 | - | 0 | 0 | 0
CCCCNc1ncnc2c1cnn2-c1ccccc1 | 0 | 0 | 0 | 0 | 0 | 0 | - | -
CCCCNC(=O)c1cc2c(=O)n3cccc(C)c3nc2n(Cc2ccncc2)c1=N | 9.7 | 0 | 0 | 0 | 0 | 0 | 12.6 | 0
O=c1oc(-c2ccc(O)c(O)c2)cc2cccc(O)c12 | 8.5 | 0 | - | 63.9 | 0 | - | 8.1 | 13.0
CCc1noc(C)c1C(=O)NC1CCCc2c1cnn2-c1cc(C)cc(C)c1 (stereo unspecified) | 0 | 0 | 0 | 0 | 0 | 0 | - | -
O=S(=O)(NNc1ccc(Cl)nn1)c1ccc(F)cc1 | 8.4 | 0 | 0 | - | 0 | 0 | 0 | 0
O=C(Nc1nc2c(s1)C(=O)CCC2)c1ccccc1 | 8.3 | - | 0 | - | 0 | 0 | 9.7 | 12
Nc1nc2c(C(=O)N3CCOCC3)nnn2c2ccccc12 | 11 | 0 | 0 | 0 | - | 0 | 0 | 9.1
CCN(CC)CCN1C(=O)C(=O)/C(=C(/O)c2cnn(-c3ccccc3)c2C)C1c1ccc(C)o1 (stereo unspecified) | 12.2 | - | 0 | ? | - | 0 | 0 | 0
Cc1ccc(-c2ccc3c(c2)O[C@H](CN(C)C(=O)CC2CC2)[C@H](C)CN([C@H](C)CO)S3(=O)=O)cc1 | - | - | - | 0 | - | - | - | -
O=C(Cc1ccccc1Cl)Nc1cc(S(=O)(=O)N2CCOCC2)ccc1N1CCOCC1 | 8.0 | 0 | - | 0 | 0 | - | 0 | 0
O=C(Nc1nc2ccccc2n1CCN1CCCC1)c1ccc(Cl)cc1 | 9.1 | 0 | - | 48 | - | - | 18 | 13
COc1ccc(CN=C2NC(=O)CC(C(=O)Nc3ccc(F)cc3)S2)cc1 (stereo unspecified) | 8.3 | - | 0 | - | 0 | 0 | 0 | 0
CO[C@H]1CN(C)C(=O)c2cc(NC(=O)Nc3ccc(F)cc3)ccc2OC[C@H](C)NC[C@@H]1C | - | - | - | 0 | - | - | - | -
COC(=O)N(C)C[C@H]1OCc2cnnn2CCCC(=O)N([C@@H](C)CO)C[C@@H]1C | 8.6 | 0 | - | 0 | - | - | 0 | 0
Cc1cc(C(=O)O)cc(S(=O)(=O)Nc2c(C)nn(C)c2C)c1C | 9.4 | 0 | - | 0 | 0 | - | 0 | 0
Cc1cc(C)cc(N=C2NC(=O)/C(=C/c3cccs3)S2)c1 | 0 | 0 | 0 | - | 0 | 0 | - | -
O=C(NCCc1ccncc1)[C@H]1N[C@H]2c3ccc(/C=C/c4ccccc4)c(=O)n3C[C@H]2[C@@H]1CO | - | - | - | 0 | - | - | - | -
COc1ccc(C=C2CCc3ccccc3C2=O)cc1 | 0 | 0 | - | - | - | - | - | -

Screens deposited in PubChem BioAssay by several laboratories.
